FGF22 binding – FGF22 (human) thermal shift binding; Q9HCT0; recombinant FGF22 thermal shift, SYPRO orange fluorescence; percent of sucrose octasulfate shift, DMSO zero; activity (Tm shift, normalised), % at 9.99 µM; hit rate 1.5% among 340,000; AID 651658;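 active = mean Tm shift, scaled 0 neutral to 100 positive control, at about 1.3% or above, every replicate too, limit read from the data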
Target sequence (Q9HCT0 whole entry, looked up): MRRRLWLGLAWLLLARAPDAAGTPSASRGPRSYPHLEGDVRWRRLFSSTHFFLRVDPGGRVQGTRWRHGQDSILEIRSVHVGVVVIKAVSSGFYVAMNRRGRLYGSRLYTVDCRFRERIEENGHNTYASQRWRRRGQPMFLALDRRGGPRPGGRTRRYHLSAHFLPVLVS
Vif imaging – blocks HIV Vif function; HEK293T cells, Vif self-association by quenched fluorescence, imaging, 24 h; inhibition, % at 7.49 µM; hit rate 0.35% among 340,000; AID 602346; in the data active = inhibition above about 50%, passing the limit was not always enough
F508del corr – CFTR F508del correction in bronchial cells; CFBE cells, YFP halide quenching; stimulated with forskolin plus potentiator P3; % fluorescence drop versus neutral controls; activity (quench increase), % at 7.58 µM; hit rate 0.36% among 350,000; AID 720511;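 active = mean added fluorescence quench of at least 8% versus neutral control, with both replicates also reaching 8%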;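 note: cells transiently co-express mutant CFTR-F508del with the halide-sensitive YFP; corrector assay measuring rescue of mutant channel to the surface after 24 h compound exposure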
Numbers without * were called inactive; x = no result given; + = active, no number. Rows were chosen to be rich in hits. Some 1.7% of all compounds tested hit in one or more screens of this group.

SMILES	FGF22 binding	Vif imaging	F508del corr
COc1cc(/C=C2/SC(=S)N(Cc3ccccc3)C2=O)cc(Cl)c1O	0	9	8.1*
NS(=O)(=O)c1cc(C2(O)NC(=O)c3ccccc32)ccc1Cl (configuration not stated)	0	-4	11*
O=C(NC1=NCCS1)c1ccccc1Cl	0	-5	-2
O=S(=O)(c1ccccc1)c1nc(-c2cccc(Cl)c2)oc1N1CCOCC1	0	x	1
COc1ccc(C(=O)NCC(=O)N2CCCC(C)C2)cc1OC (configuration not stated)	43*	8	-2
O=C(COC(=O)/C=C/c1ccccc1Cl)NC(=O)Cc1ccccc1	1	-5	x
CN(C)CC(=O)Nc1ccc2c(c1)[C@@H]1C[C@@H](CC(=O)NCC3CC3)O[C@@H](CO)[C@@H]1O2	0	x	-2
COc1ccc(-c2ccc([C@H]3[C@H]4CN(C(=O)NC(C)C)CC(=O)N4[C@H]3CO)cc2)cc1	x	x	2
COc1ccc(C(=O)NCC(=O)N2CCC(C)CC2)cc1OC	x	6	x
CN(C)S(=O)(=O)c1ccc2c(c1)/C(=C/c1cc3c([nH]1)CCCC3)C(=O)N2	0	x	8.6*
CCOc1ccc(NC(=O)CSc2nnc(Cn3cnc([N+](=O)[O-])n3)n2C)cc1	x	2	x
Cn1c(=O)c2[nH]c(CCCCCc3nc4ccccc4[nH]3)nc2n(C)c1=O	x	0	3
O=C(CSc1nnc(NC(=O)c2ccccc2F)s1)NC1CCCC1	0	9	1
COc1ccc(CC(=O)OCC(=O)Nc2cc(S(=O)(=O)N3CCOCC3)ccc2N2CCCC2)cc1	43*	3	-1
C[C@H]1CN([C@@H](C)CO)C(=O)c2cccc(NC(=O)c3ccc(-c4nccs4)cc3)c2O[C@H]1CN(C)S(=O)(=O)c1ccc(F)cc1	-1	x	-1
CC(=O)N1[C@@H]2c3ccc(C4=CCCCC4)c(=O)n3C[C@H]1[C@H](CO)[C@H]2C(=O)N[C@@H](C)c1ccccc1	0	x	x
CC(C)NC(=O)N1[C@@H](C#N)[C@H](c2ccc(C#CC3CC3)cc2)[C@@H]1CO	0	x	-4
COc1ccc(/C=N/n2cnc3c([nH]c4ccc(C)cc43)c2=O)cc1CN1CCCC1	0	-2	-4
COc1ccccc1NC(=O)c1cccc(N2C(=O)C3C4C=CC(C4)C3C2=O)c1 (configuration not stated)	44*	-3	-1
O=C(NC(=S)Nc1ccc(N2CCCCC2)cc1)c1cccs1	x	-9	x
COc1ccc(C2C(C(=O)c3ccccc3)N3c4ccccc4C=CC3C2[N+](=O)[O-])cc1 (configuration not stated)	0	0	23*
COc1ccc2c(c1)C(O)C(CO)C(C(=O)O)C2 (configuration not stated)	0	15	10*
N#Cc1c(C(F)(F)F)cc(-c2ccco2)nc1SCc1ccncc1	x	+	x
O=[N+]([O-])c1ccccc1N/N=C/c1cccc(O)c1O	0	-2	5
CC(O)CNCc1ccc(Cl)cc1Cl (configuration not stated)	45*	11	-1
SMILES	FGF22 binding	Vif imaging	F508del corr
C[C@H]1CN([C@@H](C)CO)C(=O)c2cc(C#CCN(C)C)cnc2O[C@H]1CN(C)C(=O)Nc1ccccc1F	0	x	0
O=C(O)C1CC2CCC1CC2 (configuration not stated)	0	-8	3
O=C(N[C@H]1CC[C@H](CCn2cc(-c3ccccn3)nn2)O[C@@H]1CO)c1ccncc1	0	x	2
O=C(N/N=C/c1ccc([N+](=O)[O-])o1)c1cc2ccccc2o1	0	8	2
Cc1noc(C)c1NC(=O)N(C)C[C@H]1Oc2ccc(NS(C)(=O)=O)cc2C(=O)N([C@@H](C)CO)C[C@@H]1C	0	x	-3
Cc1nc(-c2ccc(O)c(O)c2)cs1	x	67*	x
C[C@@H]1CN([C@H](C)CO)C(=O)CCCn2nncc2CO[C@@H]1CN(C)C(=O)Nc1ccc(C(F)(F)F)cc1	0	x	-2
COCCNC(=O)C[C@@H]1CC[C@@H]2[C@H](COC[C@@H](O)CN2Cc2cccc(-c3ccncc3)c2)O1	-1	x	1
COc1ccc(-n2c(CNC(=O)COc3ccc(Cl)cc3Cl)n[nH]c2=S)cc1	43*	-1	-1
O=C(C[C@@H]1CC[C@H]2[C@@H](COC[C@H](O)CN2Cc2cccc(F)c2)O1)NCc1cccc(F)c1	1	x	-1
Fc1cccc(NC(=S)NCCCN2CCOCC2)c1	x	2	x
Cc1ccc(NC(=O)CC2SC(=NCC3CCCO3)NC2=O)cc1Cl (configuration not stated)	x	87*	x

Screening data (PubChem)
